According to PubChem BioAssay AID1347420 (Sanford-Burnham Center for Chemical Genomics, 2020):
About 980 (75%) of roughly 1,300 compounds were called active. Another 4% or so got no clear call; they are omitted. This is one part of the list.

Target: Sulfhydryl oxidase 1 (Homo sapiens) (UniProt O00391)
Assay: QSOX1 enzyme inhibitors, primary screen, biochemical, HyperBlu H2O2 luminescence, HTS (AID 1347420); further: values above 100% were filed as inconclusive
Conditions: recombinant QSOX1, HyperBlu H2O2 luminescence; at 12.5 µM; hits give high values; active = any value above zero

Chain of Sulfhydryl oxidase 1 (Homo sapiens) (O00391 whole entry, looked up): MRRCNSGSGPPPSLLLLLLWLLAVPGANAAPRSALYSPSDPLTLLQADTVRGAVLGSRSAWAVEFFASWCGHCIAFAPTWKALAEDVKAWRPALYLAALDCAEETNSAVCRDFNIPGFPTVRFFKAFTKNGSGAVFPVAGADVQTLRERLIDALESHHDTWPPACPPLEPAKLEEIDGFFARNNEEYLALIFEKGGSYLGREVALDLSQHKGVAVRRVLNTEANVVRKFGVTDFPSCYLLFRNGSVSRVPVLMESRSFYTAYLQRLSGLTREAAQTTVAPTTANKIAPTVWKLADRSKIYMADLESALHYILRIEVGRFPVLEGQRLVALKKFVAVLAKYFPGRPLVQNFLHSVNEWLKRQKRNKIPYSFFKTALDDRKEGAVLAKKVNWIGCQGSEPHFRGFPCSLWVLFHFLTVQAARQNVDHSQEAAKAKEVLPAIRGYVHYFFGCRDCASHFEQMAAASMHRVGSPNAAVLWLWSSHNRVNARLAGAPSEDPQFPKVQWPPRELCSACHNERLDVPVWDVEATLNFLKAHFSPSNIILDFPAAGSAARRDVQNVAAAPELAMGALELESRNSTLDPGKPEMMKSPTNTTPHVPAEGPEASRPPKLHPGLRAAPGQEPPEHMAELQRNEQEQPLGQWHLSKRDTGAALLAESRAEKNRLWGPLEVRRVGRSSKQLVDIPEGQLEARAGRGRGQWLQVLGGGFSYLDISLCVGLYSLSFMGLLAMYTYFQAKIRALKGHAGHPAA

inhibition, active:
Oc1ccc(O)cc1 14.7%
O=c1[nH]c2cc([N+](=O)[O-])c([N+](=O)[O-])cc2[nH]c1=O 87%
CCSC(=N)N 3%
N=C(N)N1CCc2ccccc2C1 18.5%
COc1nc(C)nc(Cl)c1NC1=NCCN1 12.9%
NC(=O)C(=O)O 11%
CC1=C(CC(=O)O)c2cc(F)ccc2/C1=C\c1ccc(S(C)=O)cc1 (stereo unspecified) 14.1%
CC(N)(C(=O)O)c1ccc(C(=O)O)cc1 (stereo unspecified) 10.5%
COc1ccc(CCn2nnnc2C2(c3ccc(C)cc3)CC2)cc1 14.5%
CC(C)Cc1ccc([C@H](C)C(=O)O)cc1 5.1%
CN(C)CC/C=C1\c2ccccc2COc2ccccc21 5%
NC[C@H]1O[C@@H](n2cnc3c(N)ncnc32)[C@H](O)[C@@H]1O 16.1%
COC(=O)[C@H]1[C@H]2C[C@@H]3c4[nH]c5cc(OC)ccc5c4CCN3C[C@H]2C[C@@H](OC(=O)c2cc(OC)c(OC)c(OC)c2)[C@@H]1OC 33%
NC[C@@H]1O[C@H](C23CC4CC(CC(C4)C2)C3)Cc2c1ccc(O)c2O 54%
CNC(=O)[C@H]1O[C@@H](n2cnc3c(NCc4cccc(I)c4)ncnc32)C(O)[C@H]1O (stereo partly specified) 14%
CN(C)CCOC(C)(c1ccccc1)c1ccccn1 (stereo unspecified) 6.5%
O=C1C2C=CC=CC2=NC(=S)N1CCN1CCC(=C(c2ccc(F)cc2)c2ccc(F)cc2)CC1 (stereo unspecified) 4.1%
O=C(CCNNC(=O)c1ccncc1)NCc1ccccc1 0.1%
O=C(CCCN1CCC(O)(c2cccc(C(F)(F)F)c2)CC1)c1ccc(F)cc1 1.8%
Clc1ccc2c(c1)C(N1CCNCC1)=Nc1ccccc1O2 21.3%
C=C1N=C(N=NC2=C(S(=O)(=O)[O-])[C+]=C(S(=O)(=O)[O-])[C+]=C2)[C+](COP(=O)([O-])O)C(C=O)=C1O 6.1%
CN1C(=O)CC[C@H]1c1cccnc1 3.9%
CC(C)(C)c1ccc(/C=C/C(=O)Nc2ccc3c(c2)OCCO3)cc1 17.7%
C[C@]12C=CC(=O)C=C1CC[C@H]1[C@@H]3C[C@@H](O)[C@](O)(C(=O)CO)[C@@]3(C)C[C@H](O)[C@@]12F 26.2%
CC(C)COC(=O)OCN1C(=O)CN(CCN2CC(=O)N(COC(=O)OCC(C)C)C(=O)C2)CC1=O 12.5%
CCCC1O[C@@H]2C[C@H]3[C@@H]4CCC5=CC(=O)C=C[C@]5(C)[C@H]4[C@@H](O)C[C@]3(C)[C@]2(C(=O)CO)O1 (stereo partly specified) 4.1%
Nc1ncnc2c1ncn2[C@@H]1O[C@H](COP(=O)(O)CP(=O)(O)OP(=O)(O)O)[C@H](O)C1O (stereo partly specified) 13.7%
CCn1cc(C(=O)O)c(=O)c2ccc(C)nc21 10.1%
Brc1ccc([C@H]2CN3CCSC3=N2)cc1 18.2%
Cn1cnc2c(NCc3ccccc3)nc(NCCO)nc21 12.8%
CC(C(=O)O)c1ccc(CC2CCCC2=O)cc1 (stereo unspecified) 13.5%
c1cnc2c(c1)ccc1cccnc12 9.8%
O=C(c1ccc(OCCCc2cnc[nH]2)cc1)C1CC1 8%
CCc1ccc2c(-c3cccc(Cl)c3)nc(=O)n(CC)c2n1 20%
Clc1ccc(C(c2ccccc2Cl)C(Cl)Cl)cc1 (stereo unspecified) 69.1%
O=C(O)/C=C/c1cnc[nH]1 10.6%
C[C@@H](NCCc1ccc(O)cc1)[C@@H](O)c1ccc(O)cc1 14.4%
NC(=S)c1ccc[n+]([C@@H]2O[C@@H](COP(=O)([O-])OP(=O)(O)OC[C@H]3O[C@@H](n4cnc5c(N)ncnc54)C(OP(=O)(O)O)[C@H]3O)C(O)C2O)c1 (stereo partly specified) 4.8%
COc1ccc(CCN(C)CCc2ccc(OC)c(OC)c2)cc1OC 8%
Cc1cc2c(C(C)C)c(O)c(O)c(C=O)c2c(O)c1-c1c(C)cc2c(C(C)C)c(O)c(O)c(C=O)c2c1O 74.3%
CC(C)NCC(O)c1ccc(NS(C)(=O)=O)cc1 (stereo unspecified) 4.1%
NC(CCCP(=O)(O)O)C(=O)O (stereo unspecified) 4%
CNCCc1cnc(CCC(c2ccccc2)c2ccccc2)[nH]1 14.6%
O=C1Cc2c([nH]c3ccc(Br)cc23)-c2ccccc2N1 1.7%
CC(C)(C)NCC(O)c1ccc(O)c(CO)c1 (stereo unspecified) 17.3%
CCN1CCCC1CNC(=O)c1cc(S(=O)(=O)CC)c(N)cc1OC (stereo unspecified) 3.7%
Oc1cc(O)c2c(c1)O[C@H](c1ccc(O)c(O)c1)[C@@H](O)C2 72.1%
CC(C)NNC(=O)c1ccncc1 0.1%
CC(C)(C)c1ccc(S(=O)(=O)/C=C/C#N)cc1 3.4%
O=C(Nc1ccc([N+](=O)[O-])cc1Cl)c1cc(Cl)ccc1O 11.3%
C#C[C@]1(O)CC[C@H]2[C@@H]3CCC4=Cc5oncc5CC4(C)[C@H]3CCC21C (stereo partly specified) 22.1%
CCCC(CCC)C(=O)O 40.8%
CCC(=O)N1CCN(C(=O)c2ccccc2)CC1 3.1%
Fc1ccc(C(c2ccc(F)cc2)N2CCN(C/C=C/c3ccccc3)CC2)cc1 5.6%
Cc1cccc(C2CN(C)CCc3c2cc(O)c(O)c3Cl)c1 (stereo unspecified) 97.2%
COc1cccc(C(=O)NCCN2CCN(c3ccc(Cl)cc3)CC2)c1 45.7%
CCN(c1nc(N)c(C(=O)N=C(N)N)nc1Cl)C(C)C 22.6%
COc1ccc2[nH]cc(CCNC(C)=O)c2c1 15.6%
Cc1cn([C@H]2C=C[C@@H](CO)O2)c(=O)[nH]c1=O 21.2%
NC(=O)c1ncn([C@@H]2O[C@H](CO)[C@@H](O)[C@H]2O)c1O 9.1%
CC[C@H](C)C(=O)O[C@H]1CCC=C2C=C[C@H](C)[C@H](CC[C@@H]3C[C@@H](O)CC(=O)O3)[C@H]21 8.8%
CN(C)CCC(c1ccccc1)c1ccccn1 (stereo unspecified) 4.2%
Cc1nnc(SCC2=C(C(=O)O)N3C(=O)[C@@H](NC(=O)Cn4cnnn4)[C@H]3SC2)s1 10.4%
Cc1ccc(=O)n(-c2ccccc2)c1 2.4%
NCCCNCCSP(=O)(O)O 7.6%
COc1ccc(CCN(C)CCCC(C#N)(c2ccc(OC)c(OC)c2)C(C)C)cc1OC (stereo unspecified) 9.1%
CCCCCCCC/C=C\CCCCCCCC(=O)NCCc1ccc(O)c(O)c1 1.1%
O=NN(CCCl)C(=O)NCCCl 10.3%
N#Cc1cc([N+](=O)[O-])c2sc(C(N)=O)[n+]([O-])c2c1 25.4%
CCOC(=O)Nc1ccc(NCc2ccc(F)cc2)nc1N 40%
Nc1ccc(-c2ccc3ccccc3n2)cc1 54.7%
CN(C)CCCN1c2ccccc2Sc2ccc(Cl)cc21 98.2%
CCCCCCN(CCCCCC)C(=O)Cc1c(-c2ccc(F)cc2)[nH]c2ccccc12 22.4%
O=c1cc(N2CCOCC2)oc2c(-c3ccccc3)cccc12 4.6%
Nc1nc2c(cnn2CCc2ccccc2)c2nc(-c3ccco3)nn12 17%
CN1[C@@H](CC(=O)c2ccccc2)CCC[C@H]1C[C@H](O)c1ccccc1 15.5%

inhibition, inactive:
CN(C)C(N)=NCCC[C@H](N)C(=O)O -1.4%
Oc1ccc(/C=C/c2ccc(/C=C/c3ccc(O)cc3)c(Br)c2)cc1 -1.9%
CCCCCN(C)CCC(O)(P(=O)(O)O)P(=O)(O)O -4.8%
CC(C)[C@@H]1CC[C@@H](C)C[C@@H]1P(=O)(c1ccccc1)c1ccccc1 -5.2%
O=C(c1ccc(F)cc1)C1CCN(CCn2c(=O)[nH]c3ccccc3c2=O)CC1 -10.7%
C=C1C[C@@]23CC[C@H]4[C@@](C)(CCC[C@@]4(C)C(=O)OC4OC(CO)C(O)C(O)C4O)[C@@H]2CCC1(OC1OC(CO)C(O)C(O)C1OC1OC(CO)C(O)C(O)C1O)C3 (stereo partly specified) -13.9%
C[C@]12CCC(=O)C=C1CC[C@@H]1[C@@H]2C(=O)C[C@@]2(C)[C@H]1CC[C@]2(O)C(=O)CO -1.4%
CC(C)(C)[C@]1(O)CCN2C[C@H]3c4ccccc4CCc4cccc(c43)[C@@H]2C1 -3.5%
CC(C)Cc1ccc(C(C)C(=O)O)cc1 (stereo unspecified) -0.2%
Cc1oncc1C(=O)Nc1ccc(C(F)(F)F)cc1 -3.1%
CN(C)CC[C@@H](c1ccc(Br)cc1)c1ccccn1 -5.9%
Cn1c(=O)[nH]c2ncn(C)c2c1=O -0.4%
CC(=O)O[C@H]1C(=O)[C@@]2(C)C([C@H](OC(=O)c3ccccc3)[C@]3(O)C[C@H](OC(=O)[C@H](O)[C@@H](NC(=O)c4ccccc4)c4ccccc4)C(C)=C1C3(C)C)[C@]1(OC(C)=O)CO[C@@H]1C[C@@H]2O (stereo partly specified) -4.9%
CC(=O)O[C@H]1Cc2ccccc2N(C(N)=O)c2ccccc21 -8.4%
O=C(Nc1nc2ccccc2n1CCN1CCOCC1)c1cccc([N+](=O)[O-])c1 -17.8%
c1ccc2nc(C3=NCCN3)ccc2c1 -4.5%
Cn1ccc2cc3c(cc21)CCN3C(=O)Nc1cccnc1 -4.6%
CCN(CC)CCCC(C)Nc1c2ccc(Cl)cc2nc2ccc(OC)cc12 (stereo unspecified) -13%
CN1CC(=O)N/C1=N\C(=O)Nc1cccc(Cl)c1 -0.6%
NC(N)=NCCC[C@H](N)C(=O)O -5.3%
